ELG1 genotox = inducers of genotoxicity in HEK293T ELG1-luciferase cells | Potency, µM (doses to about 46 µM), usual class: activators | HEK293T ELG1-luciferase reporter, luminescence, 16 h | hit rate 1.3% among 330,000; note: nearly all actives have a fitted effect of over 60% in size
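Genotoxicity was scored as increased ELG1-luciferase reporter signal, measured by ONE-Glo luminescence (30 min, room temperature). Compound or vehicle exposure of the HEK293T reporter cells lasted 16 hr at 37°C.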
NPC1 promoter act = activators of NPC1 promoter | Huh7 NPC1 promoter luciferase reporter, 24 h | Potency, µM (titrated, usually from 9.22 µM), hits mostly activators | hit rate 2.4% among 320,000 | AID 485313; note: nearly all actives have a fitted effect of over 60% in size
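Huh7 cells stably carrying NPC1 promoter–luciferase, plated in Opti-MEM with 10% FBS for 2 h, were exposed to compound in DMSO for 24 h at 37 °C; luciferase reagent was added for 10 min and luminescence read.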
SMN2 splice up = enhancers of SMN2 splice variant expression; hit rate 2.8% among 210,000; Potency, µM (doses to about 46.1 µM), most hits filed as activators; AID 1458; HEK293 SMN2-luciferase splicing reporter, luminescence, 30-36 h; note: nearly all actives have a fitted effect of over 55% in size
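qHTS luciferase splicing reporter: luminescence rises when SMN2 exon 7 is included in transfected HEK293 cells. Compound exposure lasted 30-36 h at 37C, with 4.5 mM final sodium butyrate as control, followed by a ONE-Glo read.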
FLuc modulator = inhibits or activates purified firefly luciferase, miR-21 counter-screen | P08659 | purified FLuc, Km substrates, luminescence inhibition | Potency, µM (top dose mostly 57.5 µM), usual class: inhibitors | hit rate 6.9% among 360,000 | AID 588342; note: nearly all actives have a fitted effect of over 55% in size
Target sequence (P08659 whole entry, looked up): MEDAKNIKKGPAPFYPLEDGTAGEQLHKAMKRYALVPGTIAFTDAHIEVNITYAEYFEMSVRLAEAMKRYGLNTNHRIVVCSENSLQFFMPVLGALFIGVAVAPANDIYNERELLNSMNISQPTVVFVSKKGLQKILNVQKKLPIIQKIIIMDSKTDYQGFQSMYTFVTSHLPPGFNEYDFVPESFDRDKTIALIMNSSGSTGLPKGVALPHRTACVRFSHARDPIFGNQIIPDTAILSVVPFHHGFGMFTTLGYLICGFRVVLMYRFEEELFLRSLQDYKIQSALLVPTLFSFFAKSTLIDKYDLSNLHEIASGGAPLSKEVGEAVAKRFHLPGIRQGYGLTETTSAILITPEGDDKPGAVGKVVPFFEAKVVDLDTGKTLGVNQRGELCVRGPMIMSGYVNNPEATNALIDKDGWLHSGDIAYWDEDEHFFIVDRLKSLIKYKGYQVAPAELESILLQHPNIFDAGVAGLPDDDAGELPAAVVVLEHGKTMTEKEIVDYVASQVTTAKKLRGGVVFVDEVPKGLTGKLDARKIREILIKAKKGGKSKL
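Purified P. pyralis luciferase (10nM final) with 10uM D-luciferin and 10uM ATP (Km levels) in 50mM Tris acetate pH 7.5, 10mM Mg acetate, 0.01% Tween-20, 0.05% BSA; qHTS 6-point titration, ~60 µM downward; luminescence read.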
Rab9 prom act = activators of Rab9 promoter. hit rate 2.8% among 320,000. Potency, µM (doses to about 9.22 µM), usual class: activators. Huh7 Rab9 promoter-luciferase reporter, luminescence, 24 h; note: nearly all actives have a fitted effect of over 60% in size
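Huh7 cells stably carrying Rab9 promoter–luciferase reporter, plated 1500 cells/well, compound added after 2 h and incubated 24 h at 37 °C; luciferase luminescence then read after 10 min with detection reagent.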
Hits are given with their value; – = inactive; ? = inconclusive; · = not tested or not shown; [ ] = remark or other dose. In the library only some 7.4% were active in any assay of this set; here they are far more common. Calls come from the whole dose curve; as a rule, active = well fitted curve in the direction sought with a large enough effect; inconclusive = small, poorly fitted or top-dose-only effect, or another doubt; inactive = no such curve, though single readings can be large; an effect the other way counts as inactive or inconclusive.

SMILES | ELG1 genotox | NPC1 promoter act | SMN2 splice up | FLuc modulator | Rab9 prom act
Cc1cccc(C(=O)Nc2nc(C)c(C(=O)Nc3ccc4c(c3)CCC4)s2)c1 | – | – | ? | 6.7µM | –
O=C(Nc1cccc(C(=O)OCc2cc(=O)n3c4c(sc3n2)CCCC4)c1)c1ccccc1 | · | · | · | 2.39µM | ·
COc1ccc(NC(=O)CSc2nc(-c3cccs3)cc(C(F)(F)F)n2)c(OC)c1 | · | · | – | – | ·
O=C(N/N=C/c1cccc(OC(=O)c2ccc3c(c2)OCO3)c1)c1cncc(Br)c1 | – | – | 16µM | – | ?
Cc1ccc(/C=C2\SC(=O)N(CCNC(=O)C3CSC4(C)CCC(=O)N34)C2=O)cc1 (stereo not given) | – | – | · | 19µM | –
CC1=NN(C(N)=S)C(=O)C1N=Nc1ccccc1Cl (stereo not given) | – | – | · | ? | –
Cc1ccc2c(c1)NC(=O)c1cccnc1N2 | ? | 3.2µM | 11µM | 12µM | ?
COc1ccc(C(=O)NC(=S)NC(C)(C)C)cc1Br | – | – | – | 10.7µM | ?
O=C(CSc1nnc(-c2cccs2)o1)OC1CCCCC1 | – | – | – | 24µM | –
CCC(CO)Oc1cc(NC(=O)Cc2ccccc2)c2ncn(C(C)C)c2c1 (stereo not given) | – | · | · | · | ·
Cc1ccc(-c2nn(-c3ccccc3)cc2CO)cc1 | ? | ? | · | 15µM | ?
CC(OC(=O)c1ccc(Cl)nc1)C(=O)N1CCc2ccccc21 (stereo not given) | – | – | · | – | –
Cn1c2ccccc2c2cnn(CC(=O)NCCCN3CCCCC3)c(=O)c21 | · | · | – | – | ·
Cc1cc(C)c(/C=C/c2onc(C)c2S(=O)(=O)N2CCC(C(=O)N3CCN(c4ccc(Cl)cc4)CC3)CC2)c(C)c1 | · | · | · | – | ·
Cc1occc1C(=O)O/N=C(\N)c1ccc(Cl)cc1 | ? | ? | · | 9.5µM | 4µM
CN(C)c1ccc(/C=N/OC(=O)Nc2ccccc2Cl)cc1 | – | – | · | 24µM | –
O=C(Cn1[nH]c(=O)c2ccccc2c1=O)OCC(=O)c1ccccc1 | – | – | · | ? | –
COc1ccc(-c2nc(C#N)c(N3CCC(C(N)=O)CC3)o2)cc1 | – | – | – | – | –
CC1(c2ccccc2)NC(=O)N(CC(=O)NCc2cccc(Cl)c2)C1=O (stereo not given) | – | – | · | – | –
O=C(CSC(=S)N1CCCC1)N(Cc1nnc(-c2ccccc2Cl)o1)C1CC1 | – | – | · | – | –
Cc1ccc(SCC(=O)c2ccc[nH]2)cc1 | ? | ? | ? | 24µM | ?
C(=C\c1ccccc1)/C=N/Nc1nc2ccccc2[nH]1 | 18µM | 3.2µM | · | 3.8µM | 4.5µM
CCCn1nnc(NC(=O)c2ccc(Cl)cc2Cl)n1 | 9.2µM | 3.2µM | – | 19µM | 3.2µM
O=C(CSc1ncnc2c1nnn2-c1ccc(F)cc1)NCc1ccco1 | – | – | – | – | –
C=CCNC(=O)/C=C/c1c(F)cccc1Cl | – | – | – | ? | ?
SMILES | ELG1 genotox | NPC1 promoter act | SMN2 splice up | FLuc modulator | Rab9 prom act
Cn1c(C(=O)O)c(CC(=O)Nc2ccc3c(c2)OCCO3)c2ccccc21 | ? | – | – | 19µM | –
COC(=O)c1c(C(=O)OC)c(-c2cccc(F)c2)n2c1CS(=O)(=O)C2 | – | – | · | – | –[1.84 µM]
COCCn1c(C)cc(C(=O)CSc2ccc3ccccc3n2)c1C | – | ? | 11.2µM | 12µM | ?
Cc1onc(-c2c(F)cccc2Cl)c1C(=O)N1CCN(c2ncc(Br)cn2)CC1 | – | – | · | – | –
COc1ccc(S(=O)(=O)Nc2cccc(-c3ccc(N4CCCCCC4)nn3)c2)cc1OC | – | – | · | 6µM | –
O=C(N/N=C/c1ccc2c(c1)OCO2)c1ccc(NC(=O)c2ccc(F)cc2)cc1 | – | – | · | – | –
Clc1cccc(-c2nc(-c3ccccn3)no2)c1 | ? | 0.316µM | 0.708µM | 0.338µM | 0.1µM
COC(=O)c1cc2oc(C)cc2n1Cc1ccccc1Cl | · | · | – | – | ·
CCOC(=O)c1sc(Nc2ccc(F)cc2)nc1C | – | – | – | – | –
Cc1ccc(-n2c(C)cc(/C=N/Nc3ccc([N+](=O)[O-])cn3)c2C)cc1 | – | – | – | – | –
CC(=O)N1CCc2cc(S(=O)(=O)C(C)CC(=O)Nc3ccc(OC(F)(F)F)cc3)ccc21 (stereo not given) | –[9.26 µM] | – | · | – | –
S=C(Nc1ccccc1)Nc1nccs1 | – | 2.5µM | ? | 15µM | ?
COc1cccc(Nc2nc(-c3sc(N)nc3C)cs2)c1 | ? | – | ? | 13µM | ?
COc1cc(Br)c(/C=C(\C#N)c2nc3ccccc3[nH]2)cc1OC | · | · | – | 8.49µM | ·
CN(C(=S)NC(=O)C12CC3CC(CC(C3)C1)C2)c1ccc(O)cc1 | – | · | · | · | ·
Oc1ccc(/C=N/N2CCN(c3ccccn3)CC2)cc1 | – | – | · | ? | –
Cc1cccc(Cn2c(SCc3ccc(C(=O)NCc4ccccc4)cc3)nc3cccnc32)c1 | · | · | · | – | ·
O=C(Cc1ccccc1F)Nc1nc(-c2ccc(F)c(F)c2)cs1 | – | – | · | 13µM | ?
COc1ccc(Cn2c(SCc3ccc(C(=O)NCc4ccccc4F)cc3)nc3cccnc32)cc1 | · | · | – | – | ·
CC(C)Cc1nn2cc(-c3cccc(Br)c3)nc2s1 | · | · | – | 0.43µM | ·
CCOc1ccc(S(=O)(=O)Nc2cccc(-c3ccc(N4CCC(C)CC4)nn3)c2)cc1 | · | · | · | 2.7µM | ·
FC(F)C(F)(F)C1=CC(c2cccs2)=NCCN1 | – | – | 0.71µM | – | –
CCc1ccc(C(=O)NNC(=O)CCC2CCCCC2)cc1 | – | – | · | – | –
O=C(Cc1ccccc1)Nc1nc(-c2cccs2)cs1 | – | – | – | 19µM | –
O=C(Nc1nnc(-c2cccs2)o1)c1cccc(Oc2ccccc2)c1 | – | – | – | – | –
SMILES | ELG1 genotox | NPC1 promoter act | SMN2 splice up | FLuc modulator | Rab9 prom act
O=C(/C=C/c1cccc(F)c1)Nc1cc(S(=O)(=O)N2CCOCC2)ccc1Cl | – | · | · | · | ·
COc1ccc(OCc2cc(C(=O)N3CCC(c4ccccc4)CC3)no2)c(Cl)c1 | – | ? | · | 23.9µM | 2.82µM
COc1cc(/C=N/NC(=O)c2ccccn2)ccc1OC(=O)c1ccccc1Br | – | ? | · | 4.8µM | ?
Cc1cn2c(=O)cc(COc3ccccc3NC(=O)c3ccc(Cl)cc3)nc2s1 | · | · | – | – | ·
CC1CCC/C(=C(\C#N)c2nc(-c3cc4ccccc4oc3=O)cs2)C1 (stereo not given) | ? | 2.5µM | – | 1.7µM | 1.8µM
O=c1[nH]c(/C=C/c2ccccc2Cl)nc2ccccc12 | 2.06µM | ? | · | 0.849µM | 0.398µM
O=C(CN1CCCN(S(=O)(=O)c2ccc(Br)cc2)CC1)Nc1cccc(C(F)(F)F)c1 | · | · | – | – | ·
CCOc1cc(/C=C2/COc3ccccc3C2=O)ccc1OCC(=O)N(C)C | – | – | – | – | –
COc1ccc(CC(=O)Nc2cccc(-c3nnc(-c4ccc(C)cc4)o3)c2)cc1OC | – | – | – | 3.01µM | –
CCOC(=O)c1cc(C(=O)Nc2sc3c(c2C#N)CCCC3)nn1C | – | – | · | 4.8µM | ?

From PubChem
